The structures appear in SMILES notation. Out of some 320,000 compounds screened, about 2,100 (0.66%) were called active. Another 53% or so got no clear call; they are omitted. Calls follow the shape of the dose curve; as a rule, active = well fitted inhibition curve with a large enough effect in the signal ratio, with a control signal flat (not every such curve was filed as active); inconclusive = small, poorly fitted or top-dose-only effect, or effect the other way, or a change in a side signal; inactive = flat fitted curve, though single readings scatter; the % refers to the signal ratio. The sample as a whole holds a higher share of actives than the screen did.
Potency is read from the fitted curve at half-maximal effect.

The test in a line: qHTS Assay for Lipid Storage Modulators in Drosophila S3 Cells.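 As to cell number change: cells counted by Cell Tracker Red CMTPX staining in the red channel.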 As to lipid storage change, negative = inhibition: % is scaled to controls: 0 for no effect and ±100 for the full control effect. Conditions: BODIPY lipid droplet fluorescence, 18-24 h, cells fed with added oleic acid; cell number change: measured here: cell count max response; series mostly up to 46.1 µM; lipid storage change, negative = inhibition: at the top concentration. Put shortly: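 Drosophila S3 cells loaded with oleic acid (400 uM, as added) and compounds at several concentrations; lipid droplets imaged by 488-nm laser-scanning cytometry, 500–530 nm intensity and object ratio to cell channel. Percent activity normalized to 20 uM Triacsin C.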
For orientation: qHTS replaces the single test concentration by a dilution series.
In the case of `CCOc1cc(/C=N/NC(=O)c2cccnc2)ccc1OC(=O)c1ccco1`, the “lipid storage change, negative = inhibition” value was -11.5% (inactive) and the cell number change is -16.1%.
On to `CCOCCCN1CN(S(=O)(=O)c2ccc(Cl)cc2)c2nc3ccccc3nc21`, for which the “lipid storage change, negative = inhibition” value was 14.5% (inactive) and the cell number change was -11.9%.
For the compound `O=C(C/C=N/OCc1ccc(Cl)cc1Cl)c1ccc(Cl)cc1`, the result was inactive and the cell number change turned out to be 4.16%.
On the same counts, the results for `Nc1c(C(=O)Nc2ccc(S(=O)(=O)N3CCCC3)cc2)sc2nc3cc4c(cc3cc12)CCC4` are “inactive” and 6.36%.
`O=C(Nc1ccccc1)N1CCN(c2nc3ccccc3s2)CC1`: the result was inactive.
For the compound `COc1ccc(C)cc1NC(=O)C(=O)NCc1ccncc1`, the “lipid storage change, negative = inhibition” value was 5.47% (inactive) and the cell number change came to 1.5%.
For the compound `C=CCN1C(=O)C(C(C)CC)NC1=S` (stereo not given), the Potency was 7.31 µM (active) and the cell number change was -18.2%.
On to `Cc1cc(OCCCn2cnc3ccccc3c2=O)ccc1[N+](=O)[O-]`, for which the “lipid storage change, negative = inhibition” value was 20.5% (inactive) and the cell number change was found to be 0.141%.
Consider `CC(=O)Nc1ccc(S(=O)(=O)NCCc2ccccc2)cc1`, for which the call was inactive and the cell number change was -18.3%.
Consider `Cn1cc(C(=O)N/N=C/c2c(O)ccc3ccccc23)ccc1=O`, for which the call was inactive and the cell number change stood at -26.3%.
For the compound `O=C1CC(N2CCN(C/C=C/c3ccccc3)CC2)C(=O)N1CCc1ccccc1` (stereo not given), the Potency is 3.26 µM (active) and the cell number change is -18.6%.
In the case of `COC(=O)Cc1c(C)nc2nc(NCc3cccc([N+](=O)[O-])c3)[nH]n2c1=O`, the outcome was inactive and the cell number change was found to be 22.4%.
For `Cc1ccc(O)c(NC(=O)C2=CC(c3cccs3)=NS(=O)(=O)N2C)c1`, the “lipid storage change, negative = inhibition” value is -11.7% (inactive) and the cell number change was found to be -6.05%.
The like results for `CC12CC3(C)CC(C)(C1)CC(C(=O)NC(=S)N1CCCC1)(C2)C3` were, in that order, 0.446% (inactive) and -0.792%.
The like results for `NC(=O)C1(N2CCCCC2)CCN(C(=O)CSc2nc3ccccc3s2)CC1` were, in that order, 51% (inactive) and -22.8%.
Regarding `CCOC(=O)c1cccc(N2C(N)=NC(N)=NC2(C)C)c1`, the outcome was inactive and the cell number change was 6.64%.
For the compound `CCn1c(NC(=O)c2cccc(Cn3cc(Cl)cn3)c2)nc2ccccc21`, the “lipid storage change, negative = inhibition” value was 3.94% (inactive) and the cell number change was -10.4%.
Regarding `Cn1c(C(=O)OCC(=O)NCC2CCCO2)cc2sccc21` (stereo not given), the “lipid storage change, negative = inhibition” value was 0.961% (inactive) and the cell number change is 0.161%.
With `CC1CN(S(=O)(=O)c2cccc(-c3cn4cccnc4n3)c2)CC(C)O1` (stereo not given), the “lipid storage change, negative = inhibition” value was 13.1% (inactive) and the cell number change was determined as -27.2%.
The like results for `CCN(CC)C(=O)C(Oc1ccc(S(=O)(=O)N2CCCC2)cc1[N+](=O)[O-])c1ccccc1` (stereo not given) were, in that order, -2.31% (inactive) and 3.42%.
As to `O=C(Nc1ccccc1F)Nc1ccc([N+](=O)[O-])cc1Cl`, the call was inactive and the cell number change was 6.06%.
With `CCCN1CCc2c(sc(NC(=O)c3ccc(S(=O)(=O)N(C)c4ccccc4)cc3)c2C(=O)NC)C1`, the Potency is 4.11 µM (active) and the cell number change was -17.2%.
The like results for `Cc1cc(O)ccc1NS(=O)(=O)c1ccc2c3c(cccc13)C(=O)N2` were, in that order, 0.366 µM (active) and -0.855%.
On to `Oc1[nH]c2ccccc2c1N=Nc1c(F)c(F)c(Cl)c(F)c1F`, for which the “lipid storage change, negative = inhibition” value is -1.55% (inactive) and the cell number change was -0.455%.
Turning to `COC(=O)C1(Cc2cc(-c3cccc(Br)c3)no2)CCN(C(=O)OC(C)(C)C)CC1`, the “lipid storage change, negative = inhibition” value is 36% (inactive) and the cell number change was 7.19%.
On the same counts, the results for `Cn1nc(-c2ccc(C(=O)NCCO)cc2)c2ccccc2c1=O` are 2.9% (inactive) and -4.78%.
In the case of `Cc1ccc(-n2nc3c(=O)n(CC(=O)NCCc4ccc(Cl)cc4)nc(C)c3c2C)cc1`, the “lipid storage change, negative = inhibition” value was 12.1% (inactive) and the cell number change turned out to be -10.8%.
On to `O=C(Nc1cccc(F)c1)c1cccc(S(=O)(=O)N2CCOCC2)c1`, for which the “lipid storage change, negative = inhibition” value was -3.69% (inactive) and the cell number change was -12.5%.
The like results for `CC1CC(=O)Nc2ccccc2N1C(=O)CSc1ncnc2sccc12` (stereo not given) were, in that order, 6.7% (inactive) and 0.129%.
Regarding `CCCCN(C(=O)c1nn(C)c(=O)c2ccccc12)c1c(N)n(CC(C)C)c(=O)[nH]c1=O`, the “lipid storage change, negative = inhibition” value is 6.7% (inactive) and the cell number change worked out at 3.88%.
On the same counts, the results for `COCCOCC(=O)Nc1ccc(S(=O)(=O)Nc2cc(C)nc(C)n2)cc1` are -12.7% (inactive) and 21.3%.
Regarding `C[C@H](NC(=O)c1nc[nH]c1C(=O)NCc1ccccc1)C(=O)OC(C)(C)C`, the “lipid storage change, negative = inhibition” value is -10.5% (inactive) and the cell number change is -10.1%.
On to `COc1ccc(/C=C2\N=C3CCCCCN3C2=O)cc1OC`, for which the “lipid storage change, negative = inhibition” value is 23.1% (inactive) and the cell number change is -0.0934%.
On the same counts, the results for `CCN(CC)CCNC(=O)CCn1nc(-c2ccc(Cl)cc2)ccc1=O` are -4.06% (inactive) and 9.34%.
On the same counts, the results for `COc1ccccc1CNC(=O)CCn1c(=O)[nH]c2ccsc2c1=O` are 1.06% (inactive) and -12.6%.
The like results for `CCOc1ccc(CCNC(=O)c2sc3nc4n(c(=O)c3c2C)CCC4)cc1` were, in that order, -17.7% (inactive) and 17.9%.
As for `CN(Cc1ccccc1)c1nnc(N)s1`, the “lipid storage change, negative = inhibition” value was 1.26% (inactive) and the cell number change is -2.39%.
On the same counts, the results for `CSc1nnc(C(C)c2ncc(C(F)(F)F)cc2Cl)n1C` (stereo not given) are 10.3% (inactive) and 29.4%.
As for `CCC(CC)C(=O)Nc1nnc(S(=O)(=O)N2CCCc3ccccc32)s1`, the “lipid storage change, negative = inhibition” value was 20.3% (inactive) and the cell number change is -8.08%.
Turning to `COC(=O)c1ccc(NC(=O)CSc2nc(=O)n3cccc(C)c3n2)cc1`, the result was inactive and the cell number change is -5.09%.
Take `COc1ccc(O)c(-c2cc(-c3ccccc3Cl)[nH]n2)c1`: the Potency was 3.66 µM (active) and the cell number change is -20.4%.
As for `COc1cccc(C2/C(=C(\O)c3ccc4c(c3)OCCO4)C(=O)C(=O)N2CCN(C)C)c1` (stereo not given), the “lipid storage change, negative = inhibition” value is 10.2% (inactive) and the cell number change is -19.5%.
`O=C(C1COc2ccccc2O1)N1CCCC1` (stereo not given): the Potency was 6.51 µM (active) and the cell number change was 0.347%.

For the origin of these results see PubChem BioAssay AID2685 (National Center for Advancing Translational Sciences (NCATS), 2010).
